Results: PMC5540273 (PLoS ONE, 2017)

Experiments:
Settings in all cases: concentration: 1 μM, replicates: in singlicate; n = 1
MAP3K3 = tested on: MAP3K3
MAP3K4 = tested on: MAP3K4
MAP4K2 = tested on: MAP4K2
MAP4K3 = tested on: MAP4K3
MAP4K4 = tested on: MAP4K4
MAP4K5 = tested on: MAP4K5
MAPKAPK2 = tested on: MAPKAPK2
MAPKAPK5 = tested on: MAPKAPK5
MARK1 = tested on: MARK1
MARK2 = tested on: MARK2
MARK3 = tested on: MARK3
MARK4 = tested on: MARK4
MAST1 = tested on: MAST1
MEK1 = tested on: T1, MEK1
T1 construct: gene MAP2K1

MEK2 = tested on: T2, MEK2
T2 construct: gene MAP2K2

MEK3 = tested on: T3, MEK3
T3 construct: gene MAP2K3

MEK4 = tested on: T4, MEK4
T4 construct: gene MAP2K4

MEK5 = tested on: T5, MEK5
T5 construct: gene MAP2K5

MEK6 = tested on: T6, MEK6
T6 construct: gene MAP2K6

MELK = tested on: MELK
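Note: KINOMEscan kinase panel screen.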

Row | SMILES | %Inh (MAP3K3) | %Inh (MAP3K4) | %Inh (MAP4K2) | %Inh (MAP4K3) | %Inh (MAP4K4) | %Inh (MAP4K5) | %Inh (MAPKAPK2) | %Inh (MAPKAPK5) | %Inh (MARK1) | %Inh (MARK2) | %Inh (MARK3) | %Inh (MARK4) | %Inh (MAST1) | %Inh (MEK1) | %Inh (MEK2) | %Inh (MEK3) | %Inh (MEK4) | %Inh (MEK5) | %Inh (MEK6) | %Inh (MELK)
1 | CNc1nccc(-c2c(-c3ccc(F)cc3)ncn2C2CCN(C)CC2)n1 [SB-222903] | 0% | 0% | 0% | 0% | 0% | 0% | 0% | 0% | 0% | 0% | 18% | 16% | 10% | 8% | 26% | 1% | 0% | 37% | 0% | 0%
2 | O=C(Nc1n[nH]c2nc(-c3ccco3)c(Br)cc12)c1ccc(CN2CCCC2)cc1.O=C(O)[C@H](O)[C@@H](O)C(=O)O [SB-742352] | 0% | 4% | 34% | 0% | 4% | 24% | 0% | 0% | 0% | 1% | 0% | 2% | 6% | 0% | 0% | 0% | 0% | 83% | 0% | 3%
3 | CC(C)N1CCC(n2cnc(-c3ccc(F)cc3)c2-c2ccnc(N)n2)CC1 [SB-223132] | 0% | 26% | 0% | 0% | 0% | 0% | 1% | 0% | 0% | 0% | 14% | 15% | 0% | 0% | 22% | 0% | 0% | 31% | 3% | 8%
4 | CCC(CC)(CC)n1cnc2c(N)ncnc21 [SKF-97620] | 0% | 0% | 25% | 0% | 0% | 0% | 0% | 10% | 24% | 15% | 34% | 37% | 32% | 10% | 21% | 36% | 43% | 45% | 14% | 0%
5 | COc1ccc(NC(=O)c2ccc(-c3cc(-c4nnc(C)o4)ccc3C)cc2)cc1 [GW595885] | 0% | 20% | 0% | 0% | 4% | 0% | 25% | 0% | 0% | 0% | 0% | 0% | 5% | 0% | 0% | 0% | 9% | 0% | 0% | 0%
6 | Cc1ccc(O)cc1Nc1cc(C(F)(F)F)nc2ccc(-c3ccncc3)cc12 [GW630823] | 0% | 0% | 0% | 0% | 0% | 0% | 0% | 0% | 0% | 9% | 0% | 4% | 0% | 0% | 5% | 0% | 0% | 0% | 0% | 0%
7 | CC(C)(C)c1ccc(-n2cnc3c(N)ncnc32)cc1 [SKF-97263] | 0% | 10% | 11% | 5% | 6% | 6% | 23% | 8% | 0% | 0% | 0% | 0% | 0% | 0% | 10% | 0% | 21% | 44% | 0% | 13%
8 | Fc1ccc(-c2ncn(CCCNCc3ccccc3)c2-c2ccncc2)cc1 | 16% | 7% | 14% | 0% | 0% | 12% | 10% | 19% | 0% | 0% | 5% | 0% | 28% | 26% | 20% | 30% | 0% | 31% | 17% | 5%
